Laboratory results taken from PubChem BioAssay (Tox21).
Unmarked numbers belong to inactive results. Inconclusive results are not listed. Where a call stands in place of a potency, no number is given. Active and inactive are the calls of the source. Unless noted, the call rests on the fitted dose curve; in most records, active means well fitted curve in the direction sought with a large enough effect in the repeat runs; inconclusive means weak or mixed curves; inactive means flat fitted curve, though single readings scatter.

What was measured:
[1] = qHTS assay to test for compound auto fluorescence at 535 nm (green) in HEK293 cells (AID 720680); further: potency means the concentration at half of the fitted maximal effect
[2] = qHTS assay to test for compound auto fluorescence at 460 nm (blue) in HEK293 cell free culture (AID 720681); further: potency means the concentration at half of the fitted maximal effect
In short: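 Test compounds were pinned into cell-free culture medium (DMEM with 10% FBS) and fluorescence was read directly at Ex/Em 405/460 nm. Signals were expressed as fluorescence equivalents of triamterene, with DMSO vehicle as control.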

[3] = qHTS assay to test for compound auto fluorescence at 535 nm (green) in HEK293 cell free culture (AID 720682); further: potency means the concentration at half of the fitted maximal effect
In short: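 Using fluorescein as calibrant, autofluorescence was quantified at 485/535 nm in cell-free DMEM containing 10% FBS after pintool addition of compound or vehicle.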

[4] = qHTS assay to test for compound auto fluorescence at 590 nm (red) in HEK293 cell free culture (AID 720683)
In short: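 Tox21 10K library compounds were pinned into cell-free DMEM with 10% FBS and fluorescence was read at excitation 540 nm. Activity is expressed as Rose Bengal sodium equivalency.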

[5] = qHTS assay to test for compound auto fluorescence at 590 nm (red) in HepG2 cell free culture (AID 720684)
In short: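 Ex 540 / Em 590 nm read of compound in cell-free MEM (10% FBS). Rose Bengal sodium reference.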

[6] = qHTS assay to test for compound auto fluorescence at 460 nm (blue) in HepG2 cell free culture (AID 720685); further: potency means the concentration at half of the fitted maximal effect
In short: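 Cell-free plates of MEM plus 10% FBS received 23 nL compound or DMSO vehicle; blue-channel (405/460 nm) intensity scored against triamterene as reference fluorophore.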

[7] = qHTS assay to test for compound auto fluorescence at 535 nm (green) in HepG2 cell free culture (AID 720686); further: potency means the concentration at half of the fitted maximal effect
[8] = qHTS assay to test for compound auto fluorescence at 460 nm (blue) in HepG2 cells (AID 720687); further: potency means the concentration at half of the fitted maximal effect
In short: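 Cells (2,000/well in MEM with 10% FBS) attached overnight at 37 C, then were exposed to compound or DMSO for 1 hr at 37 C, 5% CO2. Fluorescence read at Ex/Em 405/460 nm, expressed as triamterene-equivalent signal.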

[9] = biological target: Glucocorticoid receptor (Homo sapiens) (UniProt P04150); test: qHTS assay to identify small molecule agonists of the glucocorticoid receptor (GR) signaling pathway (AID 720691; active means well fitted activation curve with a large enough effect in the signal ratio in the repeat runs, not every such curve was filed as active; the % refers to the signal ratio); details: GR-bla HeLa, beta-lactamase reporter ratio, 18 h; activation: at 62.4 µM (top of the series)
Sequence of Glucocorticoid receptor (Homo sapiens) (P04150 whole entry, looked up): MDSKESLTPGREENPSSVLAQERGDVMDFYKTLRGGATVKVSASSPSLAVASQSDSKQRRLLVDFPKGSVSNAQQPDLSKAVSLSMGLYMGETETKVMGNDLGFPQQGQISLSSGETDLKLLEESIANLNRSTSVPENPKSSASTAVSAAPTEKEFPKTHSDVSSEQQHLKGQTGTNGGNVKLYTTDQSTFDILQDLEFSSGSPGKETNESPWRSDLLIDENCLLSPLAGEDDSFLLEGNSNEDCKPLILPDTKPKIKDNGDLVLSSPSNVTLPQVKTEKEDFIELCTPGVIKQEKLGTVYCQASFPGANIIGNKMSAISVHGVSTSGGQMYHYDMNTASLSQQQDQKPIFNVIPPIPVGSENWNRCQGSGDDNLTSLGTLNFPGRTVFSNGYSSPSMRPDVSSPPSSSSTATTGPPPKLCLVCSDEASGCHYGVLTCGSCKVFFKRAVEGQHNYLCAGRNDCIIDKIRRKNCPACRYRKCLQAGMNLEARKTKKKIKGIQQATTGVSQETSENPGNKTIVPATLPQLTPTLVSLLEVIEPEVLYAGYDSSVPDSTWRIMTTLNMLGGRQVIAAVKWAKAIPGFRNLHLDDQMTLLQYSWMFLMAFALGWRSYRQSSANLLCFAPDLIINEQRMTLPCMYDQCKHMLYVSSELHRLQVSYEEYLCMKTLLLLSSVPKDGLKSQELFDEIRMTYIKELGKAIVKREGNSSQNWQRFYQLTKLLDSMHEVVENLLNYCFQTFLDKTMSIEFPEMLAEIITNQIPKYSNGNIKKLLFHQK
In short: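 Measures GR pathway activation through a GRE-beta-lactamase reporter stably integrated in HeLa cells, with 18 h compound treatment at 37 C and fluorescence detection using a FRET substrate.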
Tags describe the fitted curve by direction and shape or compound fluorescence and quenching.

CN(C)CCCN1c2ccccc2CCc2ccccc21
Potency [1]: inactive
Potency [2]: inactive
Potency [3]: inactive
Potency [4]: inactive
Potency [5]: inactive
Potency [6]: inactive
Potency [7]: inactive
Potency [8]: inactive

CN1CCN(C2Cc3ccccc3Sc3ccc(Cl)cc32)CC1 (stereo not drawn)
Potency [1]: inactive
Potency [2]: inactive
Potency [3]: inactive
Potency [4]: inactive
Potency [5]: inactive
Potency [6]: inactive

CCN(CC)CCOc1ccc(C(O)(Cc2ccc(Cl)cc2)c2ccc(C)cc2)cc1 (stereo not drawn)
Potency [1]: inactive
Potency [2]: inactive
Potency [3]: inactive
Potency [4]: inactive
Potency [5]: inactive
Potency [6]: inactive

CC(C)(C)CC(C)(C)c1ccccc1O
Potency [1]: inactive
Potency [2]: inactive
Potency [3]: inactive
Potency [4]: inactive
Potency [5]: inactive
Potency [6]: inactive
Potency [7]: inactive

CC(C)(c1cc(Br)c(O)c(Br)c1)c1cc(Br)c(O)c(Br)c1
Potency [1]: inactive
Potency [2]: inactive
Potency [3]: inactive
Potency [4]: inactive
Potency [5]: inactive
Potency [6]: inactive
Potency [7]: inactive
Potency [8]: inactive

COCC(=O)O[C@]1(CCN(C)CCCc2nc3ccccc3[nH]2)CCc2cc(F)ccc2[C@@H]1C(C)C
Potency [1]: inactive
Potency [2]: inactive
Potency [3]: inactive
Potency [4]: inactive
Potency [5]: inactive
Potency [6]: inactive
Potency [7]: inactive

Clc1ccccc1CN1CCc2sccc2C1
Potency [1]: inactive
Potency [2]: inactive
Potency [3]: inactive
Potency [4]: inactive
Potency [5]: inactive
Potency [6]: inactive

COc1cccc(CCc2ccccc2OCC(CN(C)C)OC(=O)CCC(=O)O)c1 (stereo not drawn)
Potency [1]: inactive
Potency [2]: inactive
Potency [3]: inactive
Potency [4]: inactive
Potency [5]: inactive
Potency [6]: inactive
Potency [7]: inactive
Potency [8]: inactive

CCOC(=O)C1=C(C)NC(C)=C(C(=O)OCC)C1c1ccccc1/C=C/C(=O)OC(C)(C)C
Potency [1]: inactive
Potency [2]: inactive
Potency [3]: inactive
Potency [4]: inactive
Potency [5]: inactive
Potency [6]: inactive
Potency [7]: inactive
Potency [8]: inactive

NC(=O)c1nc(-c2cccc(-c3cc(F)ccc3OCC(F)(F)C(F)(F)F)c2)n[nH]1
Potency [1]: inactive
Potency [2]: inactive
Potency [3]: inactive
Potency [4]: inactive
Potency [5]: inactive
Potency [6]: inactive
Potency [7]: inactive
Potency [8]: inactive

CCCSS/C(CCO)=C(\C)N(C=O)Cc1cnc(C)nc1N
Potency [1]: inactive
Potency [2]: inactive
Potency [3]: inactive
Potency [4]: inactive
Potency [5]: inactive
Potency [6]: inactive
Potency [7]: inactive
Potency [8]: inactive

c1cc(OCC2CO2)cc(OCC2CO2)c1 (stereo not drawn)
Potency [1]: inactive
Potency [2]: inactive
Potency [3]: inactive
Potency [4]: inactive
Potency [5]: inactive
Potency [6]: inactive
Potency [7]: inactive
Potency [8]: inactive
Potency [9]: inactive

C[n+]1c2cc(N)ccc2cc2ccc(N)cc21 (tested in a mixture with another compound)
Potency [1]: 12.6 µM [fluorescent] (active)
Potency [2]: 11.2 µM (active)
Potency [3]: 12.6 µM [fluorescent] (active)
Potency [4]: inactive
Potency [5]: inactive
Potency [6]: 11.2 µM [fluorescent] (active)
Potency [7]: 12.6 µM [fluorescent] (active)
Potency [8]: 14.1 µM [fluorescent] (active)

CCCCOc1ccc(C(=O)CCN2CCCCC2)cc1
fluorescence, % of fluorescein [1]: 0.0036% [at 18.6 µM]
fluorescence, % of fluorescent control [2]: 0.0618% [at 18.6 µM]
activity change [3]: -0.0432% [at 18.6 µM, hits give high values]
fluorescence, % of fluorescent control [4]: -0.0248% [at 18.6 µM]
fluorescence, % of Rose Bengal [5]: -0.355% [at 18.6 µM]
fluorescence, % of fluorescent control [6]: 0.0259% [at 18.6 µM]
fluorescence, % of fluorescein control [7]: 0.0663% [at 18.6 µM]
fluorescence, % of fluorescent control [8]: -0.165% [at 18.6 µM]
Potency [9]: inactive

c1cc2c3c(c1)ccc1cccc(c13)C2
Potency [1]: inactive
Potency [2]: inactive
Potency [3]: inactive
Potency [4]: inactive
Potency [5]: inactive
Potency [6]: inactive
Potency [7]: inactive
Potency [8]: inactive
Potency [9]: inactive

CCN(CC)CCCN(c1ccccc1)C1Cc2ccccc2C1
Potency [1]: inactive
Potency [2]: inactive
Potency [3]: inactive
Potency [4]: inactive
Potency [5]: inactive
Potency [6]: inactive
Potency [7]: inactive
Potency [8]: inactive

Cc1occc1SSc1ccoc1C
Potency [1]: inactive
Potency [2]: inactive
Potency [3]: inactive
Potency [4]: inactive
Potency [5]: inactive
Potency [6]: inactive
Potency [7]: inactive
Potency [8]: inactive
Potency [9]: inactive

Cc1ccc2ccc3cccc4ccc1c2c34
Potency [1]: inactive
Potency [2]: inactive
Potency [3]: inactive
Potency [4]: inactive
Potency [5]: inactive
Potency [6]: inactive
Potency [7]: inactive
Potency [8]: inactive
Potency [9]: inactive

SCCCCCCCCS
Potency [1]: inactive
Potency [2]: inactive
Potency [3]: inactive
Potency [4]: inactive
Potency [5]: inactive
Potency [6]: inactive
Potency [7]: inactive
Potency [8]: inactive

CCCCCCCCCCCCOC(=O)c1cc(O)c(O)c(O)c1
Potency [1]: inactive
Potency [2]: inactive
Potency [3]: inactive
Potency [4]: inactive
Potency [5]: inactive
Potency [6]: inactive
Potency [7]: inactive
Potency [8]: inactive

C=CC(=O)OCCC#N
Potency [1]: inactive
Potency [2]: inactive
Potency [3]: inactive
Potency [4]: inactive
Potency [5]: inactive
Potency [6]: inactive
Potency [7]: inactive
Potency [8]: inactive
Potency [9]: inactive

Cc1cc(Nc2ccc(O)cc2)ccc1N
Potency [1]: inactive
Potency [2]: inactive
Potency [3]: inactive
Potency [4]: inactive
Potency [5]: inactive
Potency [6]: inactive
Potency [7]: inactive
Potency [8]: inactive

CCCCCCCCCCCC(=O)N(CC)CC
Potency [1]: inactive
Potency [2]: inactive
Potency [3]: inactive
Potency [4]: inactive
Potency [5]: inactive
Potency [6]: inactive
Potency [7]: inactive
Potency [8]: inactive

O=C(O)c1cccc(Cl)n1
Potency [1]: inactive
Potency [2]: inactive
Potency [3]: inactive
Potency [4]: inactive
Potency [5]: inactive
Potency [6]: inactive
Potency [7]: inactive
Potency [8]: inactive

O=C1c2c(O)ccc(O)c2C(=O)c2c(NCCNCCO)ccc(NCCNCCO)c21
fluorescence, % of fluorescein [1]: 0.0058% [at 18.6 µM]
fluorescence, % of fluorescent control [2]: -0.133% [at 18.6 µM]
activity change [3]: -0.248% [at 18.6 µM, hits give high values]
fluorescence, % of fluorescent control [4]: -0.213% [at 18.6 µM]
fluorescence, % of Rose Bengal [5]: -0.463% [at 18.6 µM]
fluorescence, % of fluorescent control [6]: -0.123% [at 18.6 µM]
fluorescence, % of fluorescein control [7]: -0.22% [at 18.6 µM]
fluorescence, % of fluorescent control [8]: -0.0158% [at 18.6 µM]
